Compound activity (PubChem BioAssay)
MCF10A rerep = A quantitative high throughput screen for small molecules that induce DNA re-replication in MCF 10a normal breast cells. Potency, µM (highest dose often 46.1 µM), without a hit: at the highest dose activity, positive = re-replication, usual class: activators. hit rate 2.9% among 350,000. MCF 10A DNA re-replication, Hoechst nuclear intensity, 48 h; note: % of control where 0% means no effect; nearly all actives have a fitted effect of over 50% in size
KB-V1 cytotox = qHTS assay for MDR1-selective chemotherapeutics: Primary screen using the drug-selected MDR subline cells KB-V1 | hit rate 3.4% among 400,000 | Potency, µM (titrated, usually from 46.1 µM), usual class: cytotoxic | KB-V1 MDR cells viability, CellTiter-Glo, 72 h; note: % is set by controls: 0 for no effect and ±100 for the full control effect; nearly all actives have a fitted effect of over 60% in size
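Readout: CellTiter-Glo luminescence, 10 min after addition. Cells: KB-V1 MDR subline, 72 h at 37 degrees C with compound. Analysis: corrected, normalized data fitted to concentration-effect curves.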
HT1080 IDH1KD tx = qHTS for induction of synthetic lethality in tumor cells producing 2HG: qHTS for the HT-1080-IDH1KD cell line; Potency, µM (highest dose often 46.1 µM), without a hit: top-dose activity, negative = toxicity, hits mostly cytotoxic; AID 686971, 2013; HT-1080 IDH1 knockdown viability, ATP luminescence, 48 h; hit rate 2% among 360,000;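 note: 0% = DMSO wells and -100% = cell-free medium wells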
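Using the IDH1-knockdown HT-1080 line run in the same batch and compound series as the NT line, viability after 48 h at 37 °C was determined by CellTiter-Glo luminescence and expressed as % activity.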
KB-3-1 cytotox = qHTS assay for MDR1-selective chemotherapeutics: Primary screen using the parental adenocarcinoma cell KB-3-1; KB-3-1 viability, CellTiter-Glo ATP luminescence, 72 h; AID 1347075, 2019; hit rate 1.4% among 400,000; Potency, µM (highest dose often 46.1 µM), most hits filed as cytotoxic; note: % is set by controls: 0 for no effect and ±100 for the full control effect; nearly all actives have a fitted effect of over 60% in size
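Parental KB-3-1 adenocarcinoma cells in phenol-red-free DMEM with 10% FBS were pin-treated with compounds at several concentrations, incubated 72 h at 37 °C, and viability read by CellTiter-Glo luminescence; concentration-effect curves were fitted after normalization.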
HT1080NT lethal = qHTS for induction of synthetic lethality in tumor cells producing 2HG: qHTS for the HT-1080-NT fibrosarcoma cell line; HT-1080-NT fibrosarcoma viability, CellTiter-Glo ATP luminescence, 48 h; Potency, µM (series often up to 46.1 µM), for the others: top-dose activity, negative = less viability, usual class: cytotoxic; hit rate 1.6% among 360,000; AID 686970, 2013;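 note: NT is the 2HG producing partner of a matched IDH1 knockdown line; 0% = DMSO-treated cells and -100% = media-only wells without cells; nearly all actives have a fitted effect of over 55% in size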
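750 cells/well, RPMI + 5% FBS; 2 h settle, compound pin-transfer, 48 h at 37 degrees C. CellTiter-Glo 10 min RT, luminescence. Normalized to DMSO and media-only wells.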
SW480 rerep = A quantitative high throughput screen for small molecules that induce DNA re-replication in SW480 colon adenocarcinoma cells; SW480 DNA re-replication, Hoechst DNA content imaging, 48 h; Potency, µM (highest dose often 46.1 µM), for the others: at the top dose re-replication activation, usual class: activators; hit rate 1.8% among 340,000; note: % of control where 0% means no effect; nearly all actives have a fitted effect of over 55% in size
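Quantitative HTS format with DMSO vehicle controls; 48 hr drug incubation at 37 C, then 40 min Hoechst staining and scanning imager measurement at 405 nm excitation.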
An asterisk follows results filed as active; i = inactive; ? = inconclusive; . = no result shown; [ ] = remark or other dose. A selection: hits, their analogues and other compounds. The true share with any hit is near 7.9%. Calls come from the whole dose curve; as a rule, active = well fitted curve in the direction sought with a large enough effect; inconclusive = small, poorly fitted or top-dose-only effect, or another doubt; inactive = no such curve, though single readings can be large; an effect the other way counts as inactive or inconclusive. Potency is the fitted concentration of half-maximal effect.

SMILES	MCF10A rerep	KB-V1 cytotox	HT1080 IDH1KD tx	KB-3-1 cytotox	HT1080NT lethal	SW480 rerep
O=C(Nc1ccn(Cc2c(F)c(F)c(F)c(F)c2F)n1)c1ccc(COc2ccccc2Cl)cc1	20%	i	?	?	10%[9.24 µM]	0%
Cc1cc([N+](=O)[O-])c(C(C)(C)C)cc1N	4%	i	1%	i	-4%	-4%
O=C(Nc1ccc(Cl)c(Cl)c1)N[C@@H]1CC[C@@H](CCn2cc(C3CCCCC3)nn2)O[C@@H]1CO	.	i	23µM*	?	21µM*	.
Cc1ccc(C)c(N2CCN(C(=O)Nc3ccc4c(c3)N(C)C(=O)CS4)CC2)c1	3%	i	?	i	-23%	2%
Cc1ccc(C)c(NC(=O)CSc2nc3nc(-c4cccs4)cc(C(F)(F)F)c3c(=O)[nH]2)c1	21µM*	i	?	i	?	-3%
COC(=O)CNC(=O)c1cn(CC(C)C)c(=O)c2cc(OC)c(OC)cc12	4%	i	5%	i	0%	-11%
O=C(c1[nH]c(C(F)(F)F)nc1-c1ccccc1)N1CCN(c2ncccn2)CC1	.	?	?	?	-29%	.
COc1ccc(S(=O)(=O)NCC(c2ccc3c(c2)OCO3)N2CCN(C)CC2)cc1OC (stereo unspecified)	-2%	i	2%	i	-3%	-11%
Nc1nc(N)c(N=O)c(OCC2CCCCC2)n1	?	?	18µM*	i	?	11%
N=C1/C(=C/c2cccn2CCOc2ccccc2)C(=O)N=C2SC=C(c3ccccc3)N12	1.3µM*	3.7µM*	?	?	-28%	18µM*
C/C(=N\Nc1nc2ccccc2[nH]1)c1ccc(C)o1	8%	?	-1%	i	10%	0%
Cc1cc(=O)[nH]c(SCc2ccccc2)n1	0%	i	0%	i	-4%	9%
Cc1cc(S(=O)(=O)N2CCCOC2CNC(=O)C(=O)NCCc2ccco2)ccc1F (stereo unspecified)	-15%	?	-13%	i	-1%	?
CCC(C)(C)c1ccc(OCCCC[n+]2ccc(C)cc2)c(C(C)(C)CC)c1	23µM*	i	?	12µM*	?	26%
O=C1OCC2=C1C(c1ccc(F)cc1)c1cc3c(cc1N2)OCCO3 (stereo unspecified)	?	0.033µM*	0.18µM*	0.16µM*	0.18µM*	0.1µM*
O=C(NNC(=O)C1[C@H]2CCCC[C@@H]12)c1ccc(=O)oc1 (stereo partly specified)	14%	?	-2%	i	12%	2.3µM*
Cc1ccn2c(NC3CCCC3)c(-c3ccncc3)nc2c1	3%	i	6%	i	9%	-26%
CCOC(=O)C1=CCN(S(=O)(=O)c2ccccc2Br)C1c1ccccc1 (stereo unspecified)	.	?	-18%	i	?	.
CCOCCCn1c(=NC(=O)c2cccs2)c(C#N)cc2c(=O)n3ccccc3nc21	?	i	1%	i	16%	12µM*
CCOc1ccc(S(=O)(=O)N2CCN(C(=O)c3ccc(C)c(S(=O)(=O)N4CCOCC4)c3)CC2)cc1	9%	21µM*	-10%	?	-9%	3%
